Where a name gives a salt, the structure may show the parent alone. ± gives the standard deviation of the averaged measurements.
Tested on: E. coli TESEC Mtb Alr
Assay: growth (OD600 after 10 h); higher = more growth (less inhibition)
Conditions: arabinose 10000000 nM; compound 0.1 mM; raw OD600 reference: median of DMSO wells 0.146, cell-free background 0.041
Description: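 TESEC Mtb Alr E. coli, or the Alr+ wild-type control, in 384-well plates with Prestwick library compounds at 0.1 mM and 1% DMSO, across arabinose induction levels of 1E3 to 1E7 nM. Growth is read as OD600 after 10 h at 37 °C in triplicate biological replicates.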

Row | SMILES | growth
1 | CN1CCc2c(c3ccccc3n2Cc2ccccc2)C1 [Mebhydroline 1,5-naphtalenedisulfonate] | 0.157 ± 0.005
2 | C[C@@H](O[C@H]1OCCN(Cc2n[nH]c(=O)[nH]2)[C@H]1c1ccc(F)cc1)c1cc(C(F)(F)F)cc(C(F)(F)F)c1 [Aprepitant] | 0.0777 ± 0.0096
3 | COc1cccc(N(C)C(=S)Oc2ccc3c(c2)CCCC3)n1 [Liranaftate] | 0.149 ± 0.0092
4 | Oc1c(Cl)cc(Cl)c(Cl)c1Cc1c(O)c(Cl)cc(Cl)c1Cl [Hexachlorophene] | 0.0464 ± 0.0029
5 | CC1(C)S[C@@H]2[C@H](NC(=O)[C@H](N)c3ccccc3)C(=O)N2[C@H]1C(=O)O [Ampicillin trihydrate] | 0.145 ± 0.0022
6 | CCC(=O)O[C@]1(C(=O)SCF)[C@H](C)C[C@H]2[C@@H]3C[C@H](F)C4=CC(=O)C=C[C@]4(C)[C@@]3(F)[C@@H](O)C[C@@]21C [Fluticasone propionate] | 0.149 ± 0.0044
7 | CCCC(=O)Nc1ccc(OCC(O)CNC(C)C)c(C(C)=O)c1 (stereo not given) [Acebutolol hydrochloride] | 0.1572 ± 0.0014
8 | CC(C)(C)NC[C@H](O)COc1cccc2c1CCCC2=O [(-) -Levobunolol hydrochloride] | 0.141 ± 0.0056
9 | COC(=O)CCc1ccc(OCC(O)CNC(C)C)cc1 (stereo not given) [Esmolol hydrochloride] | 0.129 ± 0.0016
10 | O=c1[nH]cnc2c1ncn2[C@H]1CC[C@@H](CO)O1 [Didanosine] | 0.199 ± 0.0058
11 | C[C@@H]1CCC[C@H](C)N1NC(=O)c1ccc(Cl)c(S(N)(=O)=O)c1 [Clopamide] | 0.135 ± 0.002
12 | CCCc1nn(C)c2c(=O)[nH]c(-c3cc(S(=O)(=O)N4CCN(C)CC4)ccc3OCC)nc12 [Sildenafil] | 0.1693 ± 0.0008
13 | O=C1[C@H]2CCCC[C@H]2C(=O)N1CCCCN1CCN(c2nsc3ccccc23)CC1 [Perospirone] | 0.1416 ± 0.00075
14 | CN1CCCC(CC2c3ccccc3Sc3ccccc32)C1 (stereo not given) [Metixene hydrochloride] | 0.044 ± 0.0005
15 | C[C@H]1O[C@H](O[C@H]2[C@H](O)[C@@H](O)[C@@H](O[C@@H]([C@H](O)[C@@H](O)C=O)[C@H](O)CO)O[C@@H]2CO)[C@H](O)[C@@H](O)[C@@H]1N[C@H]1C=C(CO)[C@@H](O)[C@H](O)[C@H]1O [Acarbose] | 0.145 ± 0.013
16 | O=C(Oc1cccc2cccnc12)c1ccccc1 [Benzoxiquine] | 0.14 ± 0.01
17 | O=P(O)(O)C(O)(Cn1ccnc1)P(=O)(O)O [Zoledronic acid hydrate] | 0.134 ± 0.0016
18 | Clc1ccc(COC(Cn2ccnc2)c2ccc(Cl)cc2Cl)c(Cl)c1 (stereo not given) [Miconazole] | 0.141 ± 0.061
19 | CC[N+](CC)(CC)CCC(O)(c1ccccc1)C1CCCCC1 (stereo not given) [Tridihexethyl chloride] | 0.144 ± 0.0075
20 | COc1ccc(-c2ccc3cc(C(=O)O)ccc3c2)cc1C12CC3CC(CC(C3)C1)C2 [Adapalene] | 0.125 ± 0.0023

Row | SMILES | growth
21 | CC1=Nc2ccc(Cl)cc2S(=O)(=O)N1 [Diazoxide] | 0.146 ± 0.0083
22 | COCCCOc1ccnc(C[S+]([O-])c2nc3ccccc3[nH]2)c1C (stereo not given) [Rabeprazole Sodium salt] | 0.1339 ± 0.0007
23 | O=C(O)c1cc(/N=N/c2ccc(S(=O)(=O)Nc3ccccn3)cc2)ccc1O [Sulfasalazine] | 0.131 ± 0.0032
24 | Cc1c(O)c(=O)n(-c2ccccc2)n1C [Antipyrine, 4-hydroxy] | 0.154 ± 0.0051
25 | C[C@]12C[C@H](O)[C@H]3[C@@H](CCC4=CC(=O)CC[C@@]43C)[C@@H]1CC[C@@H]2C(=O)CO [Corticosterone] | 0.134 ± 0.0044
26 | CC(CN(C)C)CN1c2ccccc2Sc2ccccc21 (stereo not given) [Trimeprazine tartrate] | 0.168 ± 0.0079
27 | C[C@@H]1C[C@H]2[C@@H]3C[C@H](F)C4=CC(=O)C=C[C@]4(C)[C@@]3(F)[C@@H](O)C[C@]2(C)[C@@]1(O)C(=O)COC(=O)C(C)(C)C [Flumethasone pivalate] | 0.145 ± 0.012
28 | COc1cc(C)c(/C=C/C(C)=C/C=C/C(C)=C/C(=O)O)c(C)c1C [Acitretin] | 0.162 ± 0.0072
29 | CC(=O)OCC1=C(C(=O)O)N2C(=O)[C@@H](NC(=O)Cc3cccs3)[C@H]2SC1 [Cephalothin sodium salt] | 0.174 ± 0.0022
30 | CC(C)NCC(O)c1ccc(O)c(O)c1 (single isomer, unassigned; (+)) [(+)-Isoproterenol (+)-bitartrate salt] | 0.137 ± 0.0022
31 | CCC1(c2ccccc2)C(=O)NCNC1=O [Primidone] | 0.144 ± 0.0039
32 | CC(C)(C)C(=O)OCOC(=O)[C@@H]1N2C(=O)[C@@H](/N=C/N3CCCCCC3)[C@H]2SC1(C)C [Pivmecillinam hydrochloride] | 0.191 ± 0.021
33 | CC(C)N1CCN(c2ccc(OCC3COC(Cn4cncn4)(c4ccc(Cl)cc4Cl)O3)cc2)CC1 (stereo not given) [Terconazole] | 0.15383 ± 0.00015
34 | Cc1cc(C(C)(C)C)c(O)c(C)c1CC1=NCCN1 [Oxymetazoline hydrochloride] | 0.165 ± 0.011
35 | Cc1ccc(O)c([C@H](CCN(C(C)C)C(C)C)c2ccccc2)c1 [Tolterodine tartrate] | 0.191 ± 0.0035
36 | CN1CCCN(C(c2ccccc2)c2ccc(Cl)cc2)CC1 (stereo not given) [Homochlorcyclizine dihydrochloride] | 0.0545 ± 0.00056
37 | NC[C@H]1CC[C@H](C(=O)O)CC1 [Tranexamic acid] | 0.141 ± 0.0029
38 | Cc1cc(-c2ccccc2)nnc1NCCN1CCOCC1 [Minaprine dihydrochloride] | 0.156 ± 0.0078
39 | COc1ccc(C[C@@H]2c3cc(OC)c(OC)cc3CC[N@+]2(C)CCC(=O)OCCCCCOC(=O)CC[N@@+]2(C)CCc3cc(OC)c(OC)cc3[C@H]2Cc2ccc(OC)c(OC)c2)cc1OC [Cisatracurium besylate] | 0.156 ± 0.0018
40 | N#Cc1cc(NC(=O)C(=O)O)c(Cl)c(NC(=O)C(=O)O)c1 [Lodoxamide] | 0.134 ± 0.0054
